From PubChem BioAssay (NCATS)
Results filed as inconclusive are left out. Where a call stands in place of a potency, no number is given. Active and inactive are the calls of the source. Calls follow the shape of the dose curve; as a rule, active = well fitted inhibition curve with a large enough effect; inconclusive = small, poorly fitted or top-dose-only effect; inactive = flat fitted curve, though single readings scatter.

Assay: qHTS for Inflammasome Signaling Inhibitors: IL-1-beta AlphaLISA screen against the NCATS CANVASS Library (AID 1347379);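 also: human THP-1 cells primed with LPS then triggered with ATP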;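 as to activity change, negative = inhibition: lower signal means less IL-1B release which is the wanted effect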
Settings: THP-1 LPS/ATP, IL-1B AlphaLISA secretion, 16 h; series mostly up to 57.5 µM; activity change, negative = inhibition: at the top concentration; outcome: at the top concentration
Excerpt: Natural products and their derivatives continue to be wellsprings of nascent therapeutic potential. However, many laboratories have limited resources for biological evaluation, leaving their previously isolated or synthesized compounds largely or completely untested. To address this issue, the Canvass library of natural products was assembled (https://tripod.nih.gov/canvass), in collaboration with academic and industry researchers, for quantitative high-throughput screening (qHTS) across a diverse set of cell-based and biochemical assays. The pure (>85% purity by liquid chromatography/mass spectrometry [LC/MS]) Canvass library of 346 natural products were submitted by 45 academic laboratories and companies around the world. We collected pure natural products to circumvent deconvolution and structure elucidation due to time and resource limitations. The library was formatted into 1536-well plates and evaluated in 50 qHTS (in an 11-pnt concentration series) bioassays with broad scope of disease-relevant mechanisms. The resulting data set from 50 different assays was then systematically analyzed to identify overall trends and specific natural products with interesting biological activities. Reported herein are the results of each individual qHTS and their corresponding assay protocol. A qHTS assay, based on AlphaLISA technology, was developed to screen the NCATS CANVASS library to look for novel inflammasome inhibitors. The assay detects IL-1B using AlphaLISA anti-IL-1B acceptor and donor beads. Human THP-1 cells were incubated with Canvass compound for 1 hr, followed by stimulation with lipopolysaccharide and ATP to induce inflammasome activation. Compounds that inhibit activation is flagged and validated. A decreased emission signal, indicating reduced IL-1B secretion, is the desired outcome for this assay. National Center for Advancing Translational Sciences (NCATS), Rockville, MD National Institute of Health (NIH), Bethesda, Maryland
IL-1-beta qHTS protocol: Three microliters containing 3000 THP-1 cells were dispensed into the wells of solid, white, tissue culture treated Greiner 1,536-well plates. Library compounds and positive control, Glyburide, were pin-transferred (23 nL) by a Kalypsys pin-tool equipped with a 1,536-pin array, resulting in final compound concentration ranges of 2.5 nM to 57.5 uM. After 1 hr of cell culture incubation (37 °C, 5% CO2), 1 microL of 1 microg/mL lipopolysaccharide (250 ng/mL, final) and 5 mM ATP (1.25 mM, final) were added to stimulate the cells. After 16 hr of cell culture incubation with the compounds, 1.5 uL of anti-IL-1B acceptor beads (6 ug/mL, final) and biotinylated antibody (0.6 nM, final) were added to the plate, followed by a 1 hr incubation at ambient temperature. To detect the secreted IL-1B, 1.5 uL of AlphaLISA SA-Donor beads (24 ug/mL, final) were added, followed by 30 min of incubation in the dark at ambient temperature. The AlphaLISA signal was read by a PerkinElmer EnVision plate reader with an ultrasensitive luminescence detector and 1536 Plate HTS AlphaScreen aperture (excitation of 680nm and emission of 615nm).
Potency is read from the fitted curve at half-maximal effect.

Structure (SMILES) | activity change, negative = inhibition | outcome | Potency
CCC[C@H]1CC[C@H]2[C@H](C)CCC[C@H]2N1 | 0.496% (inactive) | – | –
C[C@]12CC(O)C3[C@@H](CCC4C[C@@H](O)CC[C@@]43CO)[C@@]1(O)CCC2C1=CC(=O)OC1 (stereo partly specified) | – | inactive | –
CC[C@@H]1CN2CC[C@@]3(O)C(=Nc4cccc(OC)c43)[C@@H]2C[C@@H]1/C(=C\OC)C(=O)OC | – | inactive | –
C/C=C1/CN2CC[C@]34C(=Nc5ccccc53)[C@@H]2C[C@@H]1[C@H]4C(=O)OC | – | inactive [at 114 µM] | –
CC=C1CN(C=O)[C@H]2C[C@@H]1[C@@H](C(=O)OC)[C@@]13CCOC21Nc1ccccc13 (stereo partly specified) | – | inactive | –
COC(=O)C1=C2Nc3ccccc3[C@@]23CCN2CC(C(C)=O)C1C[C@H]23 (stereo partly specified) | 4.93% (inactive) | – | –
O=C(c1ccccc1O)c1[nH]c(Cl)c(Cl)c1-n1c(C(=O)c2ccccc2O)cc(Cl)c1Cl | – | – | 15.3 µM (active)
C[C@@H]1CC[C@@H](c2ccoc2)N2C[C@@]3(CC[C@@H]12)CS[C@@]1(CC[C@H]2[C@H](C)CC[C@@H](c4ccoc4)N2[C@@H]1O)C3 | – | – | 8.63 µM (active)
CO[C@@H](/C=C/CC/C=C/C(=O)O)[C@@H](O)[C@H](C)/C=C(\C)[C@@H](O)[C@H](C)C(=O)CCCC1CC(=O)NC(=O)C1 | – | inactive | –
CC1=CC2CC[C@@H]3[C@@H](C)C[C@H](C)[C@@H](C1)N23 (stereo partly specified) | – | inactive | –
CN(C)Cc1c[nH]c2ccccc12 | – | inactive | –
CCN1C[C@]2(C)CC[C@@H](O)[C@]34C1[C@H](C[C@H]23)C12CCC(CC14)[C@](O)(CO)[C@H]2O (stereo partly specified) | 1.88% (inactive) | – | –
COc1ccc2c(c1)[nH]c1c(C)nccc12 | – | – | 31.4 µM (active)
c1ccc2c3c([nH]c2c1)CNCC3 | -21.8% (inactive) | – | –
C=C1[C@@H](C)[C@H]2[C@H](Cc3ccccc3)NC(=O)[C@]23OC(=O)/C=C/[C@H](O)CCC[C@@H](C)C/C=C/[C@H]3[C@@H]1O | – | inactive | –
CO[C@@H](/C=C/CC/C=C/C(=O)O)[C@@H](O)[C@H](C)[C@@H](O)/C(C)=C/[C@H](C)C(=O)CCCC1CC(=O)NC(=O)C1 | -1.08% (inactive) | – | –
CN1C(=O)[C@]23CC4C(C)(C)[C@@]5(C[C@@]41CN2CC[C@@]3(C)O)C(=O)Nc1c5ccc2c1OC=CC(C)(C)O2 (stereo partly specified) | – | inactive | –
CCCC[C@@H]1CC[C@H]2CCCC(CCC)N12 (stereo partly specified) | – | inactive | –
CC(=O)N[C@H]1CCN2CCC[C@H]12 | – | inactive [at 128 µM] | –
CC[N@@+]1([O-])C[C@]2(C)CC[C@@H](O)[C@@]34C5C[C@H]6CC[C@@]5(C(C[C@H]23)C41)[C@H](O)[C@@]6(O)CO (stereo partly specified) | – | inactive | –
COc1ccc(C23Oc4cc(OC)cc(OC)c4[C@](O)([C@H](c4ccccc4)C2C(=O)NCCCCNC(=O)c2ccccc2)[C@@H]3O)cc1 (stereo partly specified) | – | inactive | –
CNCCc1c[nH]c2ccccc12 | – | inactive | –
CNCCc1ccccc1 | 4.06% (inactive) | – | –
NCCc1ccccc1 | 1.01% (inactive) | – | –
CNCCc1ccc(O)cc1 | – | inactive | –
CCN1C[C@]2(C)CC[C@H](O)[C@]34C1C(C[C@H]23)[C@@]12CC[C@H](CC14)[C@](O)(COC(=O)c1ccc(OC)c(OC)c1)[C@H]2O (stereo partly specified) | – | inactive | –
